Screens: PubChem, National Center for Advancing Translational Sciences (NCATS)
HTT ATP protect – qHTS Multiplex Assay to Identify Dual Action Probes in a Cell Model of Huntington: Cytoprotection (ATP); PC12 HTT-Q103 induced, cytoprotection, ATP luminescence, 40 h; Potency, µM (top dose mostly 56.4 µM), actives largely listed as activators; actives 0.14% (n = 230,000); AID 1471, 2008; further: nearly all actives have a fitted effect of over 45% in size
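PC12 cells with ecdysone-inducible HTT exon 1 Q103-GFP, induced with 100 nM tebufenozide and co-treated with library compounds in a dose series (1536-well, 1500 cells/well). Cytoprotection read as ATP content by ATPlite luminescence.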
HTT aggregate – qHTS Multiplex Assay to Identify Dual Action Probes in a Cell Model of Huntington: Aggregate Formation (GFP). actives 1.1% (n = 220,000). Potency, µM (top dose mostly 46.1 µM), actives largely listed as inhibitors. AID 1688, 2009. PC12 HttQ103-GFP aggregates, Acumen cytometry, 40 h; further: nearly all actives have a fitted effect of over 60% in size
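Ecdysone-promoter PC12 model expressing HTT exon 1 Q103 fused to GFP, induced by tebufenozide at 100 nM final. Compounds titrated; aggregates sized 1–25 µm scored on a 488 nm laser cytometer.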
PNC inhibitor – High Content Assay for Compounds that inhibit the Assembly of the Perinucleolar Compartment; PC3M PTB-GFP, PNC prevalence imaging, 16 h; hits give low values; activity change (PNC), negative = inhibition, % at 10 µM; actives 3.1% (n = 140,000);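 active means readout at or below -70, meaning at least 70% loss of cells showing the perinucleolar compartment, a nuclear body marking cancer cells; inconclusive means readout between -30 and a set limit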
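PC3M cells stably expressing PTB-GFP, 750–1000 cells/well, treated 16 h at 37 °C with compound (23 nl of library stock), in duplicate. After paraformaldehyde fixation and Hoechst stain, imaged at 20x; PNC prevalence scored by image analysis.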
Hits are given with their value; n = inactive; u = inconclusive; x = no result shown; [ ] = another dose, or the depositor's remark. This is one part of a sample in which hits are shown more often than they occur. Unless noted, the call rests on the fitted dose curve; in most records, active means well fitted curve in the direction sought with a large enough effect; inconclusive means small, poorly fitted or top-dose-only effect, or another doubt; inactive means no such curve, though single readings can be large; an effect the other way counts as inactive or inconclusive.

SMILES	HTT ATP protect	HTT aggregate	PNC inhibitor
O=C(NC1CCCCC1)c1sc(N2CCOCC2)nc1-c1ccccc1	x	u	n
COc1ccc(NS(=O)(=O)c2cc(OC)ccc2NC(=O)c2cc(C)oc2C)cc1	n	n	-100
COc1ccc(CCNC(=O)NC23CC4CC(CC(C4)C2)C3)cc1	n	n	n
CCOC(=O)C1CCCN(C(=O)CC(c2ccccc2)c2ccccc2)C1 (centres undefined)	n[10 µM]	n	-100.0
COC(=O)CNC(c1ccccc1)c1cc(Cl)ccc1NC(=O)c1cccc(Cl)c1 (centres undefined)	n[10 µM]	n	n
COc1ccc(Sc2nc3ccccc3n3c(C(F)(F)F)nnc23)cc1	n	n	n
CCOc1ccccc1NC(=O)COC(=O)CNS(=O)(=O)c1ccc(C)cc1	n[10 µM]	n	-116.4
CCCCOC(=O)c1ccc(NC(=S)NC(=O)c2c(Cl)cnn2C)cc1	n	n	n
Cc1ccc(NC(=O)Nc2cccnc2)cc1NC(=O)Nc1cccnc1	n[10 µM]	n[9.22 µM]	x
CCN(CC)c1ccc(/C=C(/C#N)C(=O)NCc2ccccc2)o1	n[10 µM]	u	-90
O=C(COc1ccc(Br)cc1)N1CCc2ccccc21	n[10 µM]	n[9.22 µM]	x
CN(C(=O)c1ccc2c(=O)n3c(nc2c1)CCCCC3)c1ccccc1	n[10 µM]	n	-100
CCn1cc(C(=O)Nc2ccc(F)c(F)c2)cn1	n[10 µM]	n	n
C=CCn1c(SCCCc2ccccc2)nc2c1c(=O)[nH]c(=O)n2C	n	n	n
COc1ccc(CCNC(=O)c2c(C)nc3ccccn23)cc1	n	n	x
O=C1C2C3CCC(C3)C2C(=O)N1Cc1ccco1 (centres undefined)	n[0.074 µM]	n	n
O=S(=O)(c1ccc(Cl)cc1)N1c2ccccc2Oc2nc3ccccc3nc21	n[10 µM]	n	n
O=C(O)CN(c1ccc(F)cc1)S(=O)(=O)c1ccc2c(c1)OCCO2	3.16µM	x	n
Cc1ccc(S(=O)(=O)NC(C)(C)CSc2nncn2N)cc1	u	2.8µM	n
CC(=O)N1CCC2(CCCN(c3ccncc3)C2)CC1	n	x	x
Cc1cccc(C(CC(=O)N2CCCC2)c2ccccc2)c1O (centres undefined)	n	n	n
NS(=O)(=O)c1ccc(CCNC(=O)CC(NC(=O)c2ccccc2Cl)c2ccccc2)cc1 (centres undefined)	n[10 µM]	n[9.22 µM]	x
COc1cc2c(c(OC)c1)C(c1ccncc1)CC(=O)N2 (centres undefined)	n	n	n
CCCc1cc(=O)[nH]c(SCC(=O)Nc2ccc(OC(F)F)cc2)n1	n	n	-94
COc1ccc([N+](=O)[O-])cc1/C=N/NC(=O)CNC(=O)c1cccc(F)c1	n[10 µM]	n	u
SMILES	HTT ATP protect	HTT aggregate	PNC inhibitor
CNC(=O)c1ccsc1NC(=O)c1ccc(S(=O)(=O)N2CCCc3ccccc32)cc1	x	n	n
CCc1nc(SCC(=O)N2c3ccccc3CC2C)c2c(C)c(C)sc2n1 (centres undefined)	n	u	u
CCc1ccc(S(=O)(=O)/N=C2/C=C(Sc3ncn[nH]3)C(=O)c3ccccc32)cc1	n[10 µM]	3.5µM	-123
CCOc1ccc(OC(=O)c2cccnc2)cc1	n	n	u
O=C(c1cccc(S(=O)(=O)N2CCCC2)c1)c1cccc(S(=O)(=O)N2CCCC2)c1	n[10 µM]	11.2µM	n
COc1cc(-c2nc3ccc(N4CCN(C)CC4)cc3[nH]2)cc(OC)c1OC	n[10 µM]	n	x
COc1cc(C(c2c(C)[nH][nH]c2=O)c2c(C)[nH][nH]c2=O)ccc1OS(=O)(=O)c1ccccc1	n	n	n
COc1ccc(OC)c(/C=N/NC(=O)c2cc3c(OC)c(OC)ccc3[nH]2)c1	n[0.074 µM]	n	-112
CCN(CC)C(=O)c1ccccc1NS(C)(=O)=O	n[10 µM]	n[9.22 µM]	x
CCC(C)[C@H](NC(=O)N1CCN(C)CC1)C(=O)OC (some centres undefined)	n[10 µM]	n	u
CCCOC(=O)Nc1cccc(C(C)=O)c1	n[10 µM]	n	-100.0
CCOc1ccc(N/C(C)=C/C(=O)c2ccc(C)o2)cc1	n[10 µM]	n	n
CC1(C)Cc2cccc(OCC(=O)N3CCN(c4ccccc4)CC3)c2O1	n[10 µM]	n	u
O=C(c1ccc(Cn2cc(Br)cn2)cc1)N1N=C(C(F)F)CC1(O)C(F)F (centres undefined)	x	n	n
COc1ccc(CNc2ncnc3ccc(-c4cccc(NS(C)(=O)=O)c4)cc23)c(OC)c1	n	x	x
CCC(=O)Nc1nc2c(s1)COc1ccccc1-2	n[10 µM]	n	u
Cc1ccc(Nc2nnc(SCC(=O)Nc3ccccc3[N+](=O)[O-])s2)cc1	n[10 µM]	n	-119
CC(C)(C)C(=O)Nc1ccccc1C(=O)NCc1ccco1	n	n[9.22 µM]	-137.9
OCC(O)/C=N/Nc1nc2ccccc2s1 (centres undefined)	n	n	x
COc1cccc(-c2noc(N)c2C#N)c1	n	11µM	n
CCOC(=O)c1c(NC(=O)CSc2nc3c(c(=O)n(C)c(=O)n3C)n2C(C)C)sc(C)c1C	n[10 µM]	n	u
CCN1/C(=C/c2ccc3cc(C)ccc3[n+]2CC)Sc2cc(C)ccc21	n	1µM	x
CCOC(=O)NCC(C#CCN(CC)CC)N(CC)CC (centres undefined)	n[10 µM]	n	-93
O=C(NCCC1=CCCCC1)NC12CC3CC(CC(C3)C1)C2	n[10 µM]	22µM	n
CC1CCCCC1NS(=O)(=O)c1ccc(-n2cnnn2)cc1 (centres undefined)	n	n	n
SMILES	HTT ATP protect	HTT aggregate	PNC inhibitor
CC(=O)CCc1ccc(OC(=O)c2cccnc2)cc1	n[10 µM]	n	-100
CCOc1cccc(/C=N/NC(=O)CC2C(=O)NN=C2C)c1O (centres undefined)	n	n	x
COCCn1c(Cc2ccccc2)nnc1SCC(=O)N1CCCCC1C (centres undefined)	n	n	n
Cc1ccc(C(=O)Oc2ccc(C(=O)COC(=O)c3cnccn3)cc2)cc1	n	n	n
Cc1nc(SC(C(N)=O)c2ccccc2)c(C#N)c(C)c1C (centres undefined)	n[10 µM]	n[9.22 µM]	x
COC(=O)c1c(NC(=O)CCc2ccc(C)o2)sc(C)c1C	u	n	n
O=[N+]([O-])c1cccc(/C=N/Nc2nc(N3CCCCC3)nc(N3CCCCC3)n2)c1	n	n	x
CC1CC(C)C[N+](=C2C=C(N3CCCC3)CC(C)(C)C2)C1 (centres undefined)	n[10 µM]	u	x
CCCCCCCCCCCC(=O)N(CCO)CCO	n	n	x
Cc1cccn2c(=O)c(/C=N/O)c(Nc3ccccc3F)nc12	n[10 µM]	n[9.22 µM]	x
Cc1c(-c2ccccc2)oc2c(C(=O)N3CCN(c4ccc([N+](=O)[O-])cc4)CC3)cccc2c1=O	n[10 µM]	4µM	n
C/C(=N/NC(=O)c1cccs1)c1cccs1	n[10 µM]	n[9.22 µM]	x
Cc1ccc(-c2cc(C(=O)N/N=C/c3cccnc3)n[nH]2)o1	x	n	-106
COc1cc2c(cc1OC)C1Cc3ccc(OC)c(OC)c3CN1CC2 (centres undefined)	n[10 µM]	n	-86
